Assay results as given in paper PMC7862700, “An all-to-all approach to the identification of sequence-specific readers for epigenetic DNA modifications on cytosine”.

Columns and labels:
Experiment in all cases: DAPPL (digital affinity profiling via proximity ligation, sequencing); 10 mM Tris-HCl pH 7.5, 50 mM NaCl, 1 mM DTT, 4% glycerol, room temperature, 30 min; GST-TFs on glutathione beads, 16-mer random dsDNA library, 0.1% formaldehyde crosslink after washing; high values mean tight binding
[1] = biological target: T1, FLI1 (Homo sapiens, UniProt Q01543 1-452); settings: protein: recombinant; tags: N-terminal GST; dsDNA, one strand shown
T1 sequence: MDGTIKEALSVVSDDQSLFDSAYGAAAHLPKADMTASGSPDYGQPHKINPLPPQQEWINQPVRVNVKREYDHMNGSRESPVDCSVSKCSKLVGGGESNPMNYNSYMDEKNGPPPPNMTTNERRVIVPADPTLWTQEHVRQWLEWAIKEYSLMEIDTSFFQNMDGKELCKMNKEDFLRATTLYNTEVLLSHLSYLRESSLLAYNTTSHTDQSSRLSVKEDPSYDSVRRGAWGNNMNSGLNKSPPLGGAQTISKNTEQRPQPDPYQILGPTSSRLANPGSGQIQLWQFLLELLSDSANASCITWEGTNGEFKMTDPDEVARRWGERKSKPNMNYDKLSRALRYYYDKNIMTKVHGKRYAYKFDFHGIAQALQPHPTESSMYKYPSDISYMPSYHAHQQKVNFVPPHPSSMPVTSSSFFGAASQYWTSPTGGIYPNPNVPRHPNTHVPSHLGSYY
How it was run: (§1)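 A tag-only sample was pooled with DNA-barcoded human transcription factors that had been expressed in yeast as GST fusions and captured on glutathione beads. The pools were incubated for 30 min at room temperature with 200 nmole of a random double-stranded 16-mer DNA library in Tris/NaCl/DTT/glycerol buffer, then washed, crosslinked with 0.1% formaldehyde, proximity-ligated (BsaI/T4 ligase, 1 h, 37 °C), PCR-amplified and sequenced on an Illumina NextSeq500. Binding signal is each hexamer's read frequency for a factor divided by its frequency for the tag-only sample.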

[2] = biological target: T2, ELK1 (Homo sapiens, UniProt P19419 1-428); settings: protein: recombinant; tags: N-terminal GST; dsDNA, one strand shown
T2 sequence: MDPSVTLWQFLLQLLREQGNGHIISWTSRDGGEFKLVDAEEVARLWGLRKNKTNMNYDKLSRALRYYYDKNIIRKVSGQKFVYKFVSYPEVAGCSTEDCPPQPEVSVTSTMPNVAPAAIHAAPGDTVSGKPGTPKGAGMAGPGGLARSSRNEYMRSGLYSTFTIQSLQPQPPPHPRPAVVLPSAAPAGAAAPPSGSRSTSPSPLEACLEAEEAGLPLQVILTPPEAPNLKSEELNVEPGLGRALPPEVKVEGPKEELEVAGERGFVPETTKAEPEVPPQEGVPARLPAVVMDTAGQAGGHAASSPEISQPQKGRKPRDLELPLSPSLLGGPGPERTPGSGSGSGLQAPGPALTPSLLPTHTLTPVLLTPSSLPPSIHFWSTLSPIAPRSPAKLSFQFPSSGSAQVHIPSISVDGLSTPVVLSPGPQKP
How it was run: as §1

[3] = biological target: T3, GABPA (Homo sapiens, UniProt Q06546 1-454); settings: protein: recombinant; tags: N-terminal GST; dsDNA, one strand shown
T3 sequence: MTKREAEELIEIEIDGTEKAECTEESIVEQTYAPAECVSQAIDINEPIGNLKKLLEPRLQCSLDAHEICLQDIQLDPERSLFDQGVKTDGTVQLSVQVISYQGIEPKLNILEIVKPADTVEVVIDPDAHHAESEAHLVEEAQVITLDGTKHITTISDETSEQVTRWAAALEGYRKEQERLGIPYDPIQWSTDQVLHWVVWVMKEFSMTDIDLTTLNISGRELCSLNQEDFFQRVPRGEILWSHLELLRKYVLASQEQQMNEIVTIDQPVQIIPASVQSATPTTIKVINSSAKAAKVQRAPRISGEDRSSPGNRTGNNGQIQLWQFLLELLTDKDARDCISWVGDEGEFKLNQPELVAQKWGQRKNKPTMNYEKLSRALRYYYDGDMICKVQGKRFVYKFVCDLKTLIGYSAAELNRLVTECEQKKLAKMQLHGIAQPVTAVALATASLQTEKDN
How it was run: as §1

[4] = biological target: T4, ERG (Homo sapiens, UniProt P11308 1-479); settings: protein: recombinant; tags: N-terminal GST; dsDNA, one strand shown
T4 sequence: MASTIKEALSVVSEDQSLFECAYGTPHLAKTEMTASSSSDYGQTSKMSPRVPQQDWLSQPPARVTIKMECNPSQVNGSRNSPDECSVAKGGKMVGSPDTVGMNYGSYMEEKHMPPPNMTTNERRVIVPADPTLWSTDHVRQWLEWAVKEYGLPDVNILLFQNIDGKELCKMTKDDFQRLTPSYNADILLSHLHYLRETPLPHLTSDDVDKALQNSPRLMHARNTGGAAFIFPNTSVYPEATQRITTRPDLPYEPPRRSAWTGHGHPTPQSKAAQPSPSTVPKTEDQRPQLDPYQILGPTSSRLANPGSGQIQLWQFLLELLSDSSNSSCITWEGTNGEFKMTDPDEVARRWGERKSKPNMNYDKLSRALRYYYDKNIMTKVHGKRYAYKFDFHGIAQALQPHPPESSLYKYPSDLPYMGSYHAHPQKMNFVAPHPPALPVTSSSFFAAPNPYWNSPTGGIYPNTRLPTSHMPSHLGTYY
How it was run: as §1

[5] = biological target: ELF1 (Homo sapiens, UniProt P32519 1-619); settings: protein: recombinant; tags: N-terminal GST; dsDNA, one strand shown
How it was run: as §1

[6] = biological target: T5, EHF (Homo sapiens, UniProt Q9NZC4 1-300); settings: protein: recombinant; tags: N-terminal GST; dsDNA, one strand shown
T5 sequence: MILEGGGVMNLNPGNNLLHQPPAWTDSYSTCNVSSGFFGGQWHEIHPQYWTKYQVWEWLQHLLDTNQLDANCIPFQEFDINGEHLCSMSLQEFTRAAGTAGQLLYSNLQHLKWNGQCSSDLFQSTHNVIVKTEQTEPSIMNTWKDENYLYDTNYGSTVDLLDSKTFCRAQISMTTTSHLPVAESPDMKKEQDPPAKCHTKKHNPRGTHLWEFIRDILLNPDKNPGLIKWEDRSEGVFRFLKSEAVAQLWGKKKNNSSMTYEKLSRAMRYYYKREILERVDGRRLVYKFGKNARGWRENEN
How it was run: as §1

[7] = biological target: SPI1 (Homo sapiens, UniProt P17947 1-270); settings: protein: recombinant; tags: N-terminal GST; dsDNA, one strand shown
How it was run: as §1

[8] = biological target: SPIB (Homo sapiens, UniProt Q01892 1-262); settings: protein: recombinant; tags: N-terminal GST; dsDNA, one strand shown
How it was run: as §1

[9] = biological target: T6, ELK3 (Homo sapiens, UniProt P41970 1-407); settings: protein: recombinant; tags: N-terminal GST; dsDNA, one strand shown
T6 sequence: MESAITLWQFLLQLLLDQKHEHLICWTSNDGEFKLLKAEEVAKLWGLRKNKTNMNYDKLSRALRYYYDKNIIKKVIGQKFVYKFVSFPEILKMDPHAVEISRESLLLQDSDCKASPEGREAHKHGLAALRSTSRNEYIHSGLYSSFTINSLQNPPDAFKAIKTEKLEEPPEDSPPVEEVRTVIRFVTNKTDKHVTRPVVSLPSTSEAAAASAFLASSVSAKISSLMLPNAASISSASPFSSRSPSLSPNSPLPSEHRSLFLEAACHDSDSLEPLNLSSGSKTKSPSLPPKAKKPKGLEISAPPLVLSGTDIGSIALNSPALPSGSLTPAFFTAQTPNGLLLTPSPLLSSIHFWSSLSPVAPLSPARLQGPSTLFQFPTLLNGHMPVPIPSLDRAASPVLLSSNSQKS
How it was run: as §1

[10] = biological target: T7, FEV (Homo sapiens, UniProt Q99581 1-238); settings: protein: recombinant; tags: N-terminal GST; dsDNA, one strand shown
T7 sequence: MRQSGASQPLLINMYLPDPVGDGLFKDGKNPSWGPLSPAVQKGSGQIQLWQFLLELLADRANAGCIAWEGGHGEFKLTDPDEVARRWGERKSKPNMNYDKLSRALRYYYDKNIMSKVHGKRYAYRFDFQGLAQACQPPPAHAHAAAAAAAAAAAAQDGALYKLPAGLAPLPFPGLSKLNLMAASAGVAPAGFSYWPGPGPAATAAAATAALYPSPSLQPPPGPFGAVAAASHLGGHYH
How it was run: as §1

[11] = biological target: ETV5 (Homo sapiens, UniProt P41161 1-510); settings: protein: recombinant; tags: N-terminal GST; dsDNA, one strand shown
How it was run: as §1

[12] = biological target: HSF1 (Homo sapiens, UniProt Q00613 1-529); settings: protein: recombinant; tags: N-terminal GST; chain copies: 3; dsDNA, one strand shown
How it was run: as §1

[13] = biological target: ELF4 (Homo sapiens, UniProt Q99607 1-663); settings: protein: recombinant; tags: N-terminal GST; dsDNA, one strand shown
How it was run: as §1

[14] = biological target: T8, ELK4 (Homo sapiens, UniProt P28324-2 1-405); settings: protein: recombinant; tags: N-terminal GST; dsDNA, one strand shown
T8 sequence: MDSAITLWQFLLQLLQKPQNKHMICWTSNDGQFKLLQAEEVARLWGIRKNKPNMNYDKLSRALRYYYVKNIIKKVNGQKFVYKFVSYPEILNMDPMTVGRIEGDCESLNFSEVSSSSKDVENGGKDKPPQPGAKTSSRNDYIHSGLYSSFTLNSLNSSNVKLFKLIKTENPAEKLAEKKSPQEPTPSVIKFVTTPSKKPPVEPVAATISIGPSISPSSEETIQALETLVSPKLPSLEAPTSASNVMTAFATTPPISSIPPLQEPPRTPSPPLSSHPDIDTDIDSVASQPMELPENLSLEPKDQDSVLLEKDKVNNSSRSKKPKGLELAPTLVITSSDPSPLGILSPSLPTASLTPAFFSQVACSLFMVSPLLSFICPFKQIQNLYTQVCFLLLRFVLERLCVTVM
How it was run: as §1

[15] = biological target: T9, ETV2 (Homo sapiens, UniProt O00321 1-342); settings: protein: recombinant; tags: N-terminal GST; dsDNA, one strand shown
T9 sequence: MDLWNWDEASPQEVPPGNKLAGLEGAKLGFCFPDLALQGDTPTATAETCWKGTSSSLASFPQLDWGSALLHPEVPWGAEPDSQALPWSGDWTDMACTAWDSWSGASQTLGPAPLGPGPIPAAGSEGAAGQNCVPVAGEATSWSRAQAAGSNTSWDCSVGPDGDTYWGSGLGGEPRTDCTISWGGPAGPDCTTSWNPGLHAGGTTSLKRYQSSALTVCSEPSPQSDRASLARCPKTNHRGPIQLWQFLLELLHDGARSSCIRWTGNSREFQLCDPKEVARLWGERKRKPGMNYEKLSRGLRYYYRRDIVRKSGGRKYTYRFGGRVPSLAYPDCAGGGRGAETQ
How it was run: as §1

[16] = biological target: T10, ELF3 (Homo sapiens, UniProt P78545 1-371); settings: protein: recombinant; tags: N-terminal GST; dsDNA, one strand shown
T10 sequence: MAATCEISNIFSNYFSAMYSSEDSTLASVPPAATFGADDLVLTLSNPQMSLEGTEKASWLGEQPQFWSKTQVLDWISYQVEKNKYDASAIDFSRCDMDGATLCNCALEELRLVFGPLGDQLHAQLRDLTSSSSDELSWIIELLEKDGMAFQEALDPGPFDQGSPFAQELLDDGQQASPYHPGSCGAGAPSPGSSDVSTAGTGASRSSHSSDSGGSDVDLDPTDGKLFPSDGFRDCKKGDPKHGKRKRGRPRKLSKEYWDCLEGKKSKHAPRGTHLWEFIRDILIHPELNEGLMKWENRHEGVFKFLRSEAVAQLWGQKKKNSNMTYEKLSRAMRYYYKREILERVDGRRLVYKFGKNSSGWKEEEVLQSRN
How it was run: as §1

[17] = biological target: CRX (Homo sapiens, UniProt O43186 1-299); settings: protein: recombinant; tags: N-terminal GST; dsDNA, one strand shown
How it was run: as §1

[18] = biological target: ETV1 (Homo sapiens, UniProt P50549 1-477); settings: protein: recombinant; tags: N-terminal GST; dsDNA, one strand shown
How it was run: as §1

Sequence of ELF1 (P32519 whole entry): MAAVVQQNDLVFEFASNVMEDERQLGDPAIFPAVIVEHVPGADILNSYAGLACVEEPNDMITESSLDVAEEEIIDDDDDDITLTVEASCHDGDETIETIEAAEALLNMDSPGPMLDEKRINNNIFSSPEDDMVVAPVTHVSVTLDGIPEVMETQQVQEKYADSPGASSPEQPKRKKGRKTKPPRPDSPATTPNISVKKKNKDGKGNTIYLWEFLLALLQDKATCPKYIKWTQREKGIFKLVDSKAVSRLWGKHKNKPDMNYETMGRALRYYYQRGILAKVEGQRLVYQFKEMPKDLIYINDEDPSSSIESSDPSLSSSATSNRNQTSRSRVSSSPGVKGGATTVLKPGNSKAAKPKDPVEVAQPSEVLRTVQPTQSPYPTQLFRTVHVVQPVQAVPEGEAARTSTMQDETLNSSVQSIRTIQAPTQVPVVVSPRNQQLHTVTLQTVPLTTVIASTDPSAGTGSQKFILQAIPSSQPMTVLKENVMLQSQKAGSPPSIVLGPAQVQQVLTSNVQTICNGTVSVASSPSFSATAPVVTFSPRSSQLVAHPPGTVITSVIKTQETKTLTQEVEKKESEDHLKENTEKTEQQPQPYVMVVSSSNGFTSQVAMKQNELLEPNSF
Sequence of SPIB (Q01892 whole entry): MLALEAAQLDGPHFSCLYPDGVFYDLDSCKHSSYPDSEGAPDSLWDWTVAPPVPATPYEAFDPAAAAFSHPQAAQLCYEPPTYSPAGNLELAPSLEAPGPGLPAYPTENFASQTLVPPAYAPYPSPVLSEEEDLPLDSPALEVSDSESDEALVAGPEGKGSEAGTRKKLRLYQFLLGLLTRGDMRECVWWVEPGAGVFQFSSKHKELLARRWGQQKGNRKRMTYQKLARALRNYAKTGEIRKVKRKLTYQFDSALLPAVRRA
Sequence of ETV5 (P41161 whole entry): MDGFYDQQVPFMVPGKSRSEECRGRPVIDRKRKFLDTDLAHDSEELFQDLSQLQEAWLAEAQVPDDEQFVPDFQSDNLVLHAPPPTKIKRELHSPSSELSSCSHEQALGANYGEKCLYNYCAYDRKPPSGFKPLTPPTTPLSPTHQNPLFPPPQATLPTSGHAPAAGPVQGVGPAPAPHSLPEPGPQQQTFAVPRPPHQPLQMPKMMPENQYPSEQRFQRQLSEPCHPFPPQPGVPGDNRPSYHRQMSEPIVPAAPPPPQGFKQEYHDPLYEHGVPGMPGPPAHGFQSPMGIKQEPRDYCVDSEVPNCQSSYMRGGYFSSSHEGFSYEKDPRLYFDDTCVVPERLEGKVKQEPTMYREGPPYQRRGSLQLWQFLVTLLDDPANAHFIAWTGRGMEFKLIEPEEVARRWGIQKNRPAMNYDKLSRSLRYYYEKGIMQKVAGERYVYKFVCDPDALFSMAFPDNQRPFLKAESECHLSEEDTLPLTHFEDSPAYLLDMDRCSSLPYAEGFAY
Sequence of CRX (O43186 whole entry): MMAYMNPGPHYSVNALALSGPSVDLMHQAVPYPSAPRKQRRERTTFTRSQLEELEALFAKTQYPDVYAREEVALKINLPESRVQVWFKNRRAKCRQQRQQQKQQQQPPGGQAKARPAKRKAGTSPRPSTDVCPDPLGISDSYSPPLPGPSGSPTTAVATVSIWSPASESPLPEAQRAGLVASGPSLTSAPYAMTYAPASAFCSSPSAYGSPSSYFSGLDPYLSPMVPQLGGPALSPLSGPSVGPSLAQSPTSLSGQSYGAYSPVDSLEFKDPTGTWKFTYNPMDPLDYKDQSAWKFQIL
Sequence of HSF1 (Q00613 whole entry): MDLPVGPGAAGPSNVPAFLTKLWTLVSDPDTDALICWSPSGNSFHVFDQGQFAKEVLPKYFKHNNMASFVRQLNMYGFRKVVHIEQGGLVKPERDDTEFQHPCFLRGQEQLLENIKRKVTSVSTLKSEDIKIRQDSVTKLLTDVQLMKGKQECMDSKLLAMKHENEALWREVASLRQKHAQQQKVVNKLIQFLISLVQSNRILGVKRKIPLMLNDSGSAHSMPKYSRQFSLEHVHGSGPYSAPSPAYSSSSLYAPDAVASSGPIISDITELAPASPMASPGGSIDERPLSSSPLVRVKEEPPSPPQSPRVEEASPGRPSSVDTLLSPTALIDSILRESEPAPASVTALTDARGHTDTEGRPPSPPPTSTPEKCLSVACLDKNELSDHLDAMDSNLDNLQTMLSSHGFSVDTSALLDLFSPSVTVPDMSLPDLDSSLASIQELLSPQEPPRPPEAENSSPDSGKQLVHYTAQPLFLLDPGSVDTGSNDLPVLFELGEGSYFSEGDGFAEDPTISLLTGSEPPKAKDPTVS
Sequence of ETV1 (P50549 whole entry): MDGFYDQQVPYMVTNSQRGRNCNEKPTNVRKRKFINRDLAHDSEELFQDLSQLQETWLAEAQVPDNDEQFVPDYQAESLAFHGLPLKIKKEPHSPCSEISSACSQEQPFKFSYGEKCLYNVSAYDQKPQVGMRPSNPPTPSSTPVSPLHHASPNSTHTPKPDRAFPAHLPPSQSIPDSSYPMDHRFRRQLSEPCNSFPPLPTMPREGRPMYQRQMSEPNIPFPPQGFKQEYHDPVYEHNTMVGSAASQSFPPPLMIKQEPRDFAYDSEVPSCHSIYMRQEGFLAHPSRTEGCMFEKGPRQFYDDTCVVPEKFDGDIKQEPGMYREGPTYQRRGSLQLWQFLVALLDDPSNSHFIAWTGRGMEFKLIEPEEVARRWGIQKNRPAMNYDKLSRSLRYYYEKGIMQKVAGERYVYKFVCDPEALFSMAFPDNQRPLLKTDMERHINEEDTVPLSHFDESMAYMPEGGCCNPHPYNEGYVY
Sequence of ELF4 (Q99607 whole entry): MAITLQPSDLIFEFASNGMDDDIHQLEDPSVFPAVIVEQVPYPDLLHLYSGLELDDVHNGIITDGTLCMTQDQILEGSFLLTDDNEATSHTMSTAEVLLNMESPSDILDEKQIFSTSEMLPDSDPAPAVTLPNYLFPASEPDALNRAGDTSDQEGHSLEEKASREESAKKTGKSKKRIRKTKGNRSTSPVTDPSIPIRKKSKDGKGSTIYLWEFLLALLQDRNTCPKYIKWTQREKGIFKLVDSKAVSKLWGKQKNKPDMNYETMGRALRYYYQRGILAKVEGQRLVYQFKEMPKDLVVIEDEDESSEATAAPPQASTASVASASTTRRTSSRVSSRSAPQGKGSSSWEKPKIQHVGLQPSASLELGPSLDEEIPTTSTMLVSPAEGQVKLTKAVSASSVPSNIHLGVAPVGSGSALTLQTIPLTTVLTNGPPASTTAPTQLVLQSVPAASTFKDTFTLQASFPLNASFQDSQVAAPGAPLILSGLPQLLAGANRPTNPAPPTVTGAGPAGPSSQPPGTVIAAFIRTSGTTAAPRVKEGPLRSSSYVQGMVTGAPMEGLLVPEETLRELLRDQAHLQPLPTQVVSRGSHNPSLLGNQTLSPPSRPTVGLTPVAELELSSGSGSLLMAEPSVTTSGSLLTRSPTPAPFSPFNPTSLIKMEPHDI

Sequence | binding signal [1] | binding signal [2] | binding signal [3] | binding signal [4] | binding signal [5] | binding signal [6] | binding signal [7] | binding signal [8] | binding signal [9] | binding signal [10] | binding signal [11] | binding signal [12] | binding signal [13] | binding signal [14] | binding signal [15] | binding signal [16] | binding signal [17] | binding signal [18]
AAATAG | 1.18 fold enrichment (6-mer frequency, TF over GST control) | 1.1 fold enrichment (6-mer frequency, TF over GST control) | 1.12 fold enrichment (6-mer frequency, TF over GST control) | 1.22 fold enrichment (6-mer frequency, TF over GST control) | 1.08 fold enrichment (6-mer frequency, TF over GST control) | 1.19 fold enrichment (6-mer frequency, TF over GST control) | 1.22 fold enrichment (6-mer frequency, TF over GST control) | 1.15 fold enrichment (6-mer frequency, TF over GST control) | 1.08 fold enrichment (6-mer frequency, TF over GST control) | 1.16 fold enrichment (6-mer frequency, TF over GST control) | 1.2 fold enrichment (6-mer frequency, TF over GST control) | 1.09 fold enrichment (6-mer frequency, TF over GST control) | 1.02 fold enrichment (6-mer frequency, TF over GST control) | 1.15 fold enrichment (6-mer frequency, TF over GST control) | 1.06 fold enrichment (6-mer frequency, TF over GST control) | 1.17 fold enrichment (6-mer frequency, TF over GST control) | 1.11 fold enrichment (6-mer frequency, TF over GST control) | 1.11 fold enrichment (6-mer frequency, TF over GST control)
AAAAGA | 1.11 fold enrichment (6-mer frequency, TF over GST control) | 1.19 fold enrichment (6-mer frequency, TF over GST control) | 1.19 fold enrichment (6-mer frequency, TF over GST control) | 1.06 fold enrichment (6-mer frequency, TF over GST control) | 1.06 fold enrichment (6-mer frequency, TF over GST control) | 1.2 fold enrichment (6-mer frequency, TF over GST control) | 1.5 fold enrichment (6-mer frequency, TF over GST control) | 1.26 fold enrichment (6-mer frequency, TF over GST control) | 1.11 fold enrichment (6-mer frequency, TF over GST control) | 1.07 fold enrichment (6-mer frequency, TF over GST control) | 1.12 fold enrichment (6-mer frequency, TF over GST control) | 1.43 fold enrichment (6-mer frequency, TF over GST control) | 1.2 fold enrichment (6-mer frequency, TF over GST control) | 1.2 fold enrichment (6-mer frequency, TF over GST control) | 1.1 fold enrichment (6-mer frequency, TF over GST control) | 1.17 fold enrichment (6-mer frequency, TF over GST control) | 1.28 fold enrichment (6-mer frequency, TF over GST control) | 1.14 fold enrichment (6-mer frequency, TF over GST control)
